Drawing on ChEMBL document CHEMBL1961873, “Compounds: GSK PKIS; Assays: Nanosyn kinase panel” (2012), this text covers inhibition for 6 compounds.

For experiment [1], the target named is CDK3/Cyclin E (Homo sapiens) (UniProt P24864+Q00526). The settings on record: at 1 µM.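 Further: each figure is a mean percent inhibition of the CDK3/cyclin E complex.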
The target of experiment [2] is Cyclin-dependent kinase 4 (Homo sapiens) (UniProt P11802). The settings on record: at 0.1 µM.
Experiment [3] shares this target. The settings on record: at 1 µM.
Experiment [4] addresses Cyclin-dependent kinase 5 (Homo sapiens) (UniProt Q00535). The settings on record: at 0.1 µM.
The target is the same in experiment [5]. The settings on record: at 1 µM.
The target of experiment [6] is Cyclin-dependent kinase 6 (Homo sapiens) (UniProt Q00534). The settings on record: at 0.1 µM.
Sequence of Cyclin-dependent kinase 6 (Homo sapiens) (Q00534 whole entry): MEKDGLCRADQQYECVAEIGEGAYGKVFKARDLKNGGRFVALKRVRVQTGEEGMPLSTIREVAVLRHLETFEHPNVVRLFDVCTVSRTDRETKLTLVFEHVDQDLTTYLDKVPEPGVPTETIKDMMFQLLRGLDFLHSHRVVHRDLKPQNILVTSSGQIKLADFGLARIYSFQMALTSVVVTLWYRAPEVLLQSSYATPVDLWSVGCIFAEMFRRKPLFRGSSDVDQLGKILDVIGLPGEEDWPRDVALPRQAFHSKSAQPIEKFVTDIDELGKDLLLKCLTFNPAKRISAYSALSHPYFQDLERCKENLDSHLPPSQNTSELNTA
The target is the same in experiment [7]. The settings on record: at 1 µM.
Experiment [8] has as its target Dual specificity protein kinase CLK2 (Homo sapiens) (UniProt P49760). The settings on record: at 0.1 µM.
Experiment [9] has the same target. The settings on record: at 1 µM.
Experiment [10] deals with Dual specificity protein kinase CLK3 (Homo sapiens) (UniProt P49761). The settings on record: at 0.1 µM.
Sequence of Dual specificity protein kinase CLK3 (Homo sapiens) (P49761 whole entry, looked up): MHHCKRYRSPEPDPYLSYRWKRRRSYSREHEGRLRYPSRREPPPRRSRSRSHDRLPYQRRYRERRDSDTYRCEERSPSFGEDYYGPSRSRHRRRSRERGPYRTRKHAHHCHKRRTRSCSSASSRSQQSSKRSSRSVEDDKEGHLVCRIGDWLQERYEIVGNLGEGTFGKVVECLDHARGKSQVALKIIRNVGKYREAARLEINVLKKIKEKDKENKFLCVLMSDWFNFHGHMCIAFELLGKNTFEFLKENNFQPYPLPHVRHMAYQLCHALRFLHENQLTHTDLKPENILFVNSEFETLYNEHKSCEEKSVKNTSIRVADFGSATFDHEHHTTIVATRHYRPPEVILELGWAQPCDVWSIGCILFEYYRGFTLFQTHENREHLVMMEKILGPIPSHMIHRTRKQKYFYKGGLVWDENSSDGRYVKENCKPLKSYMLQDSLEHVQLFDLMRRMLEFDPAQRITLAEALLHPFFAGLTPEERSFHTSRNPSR
Experiment [11] has the same target. The settings on record: at 1 µM.
Experiment [12] has as its target Dual specificity tyrosine-phosphorylation-regulated kinase 1A (Homo sapiens) (UniProt Q13627). The settings on record: at 0.1 µM.
For experiment [13] the target is unchanged. The settings on record: at 1 µM.
Experiment [14] concerns the target Dual specificity tyrosine-phosphorylation-regulated kinase 1B (Homo sapiens) (UniProt Q9Y463). The settings on record: at 0.1 µM.
For experiment [15] the target is unchanged. The settings on record: at 1 µM.
Experiment [16] deals with T1, Dual specificity tyrosine-phosphorylation-regulated kinase 2 (Homo sapiens) (UniProt Q92630).
T1 sequence (whole entry): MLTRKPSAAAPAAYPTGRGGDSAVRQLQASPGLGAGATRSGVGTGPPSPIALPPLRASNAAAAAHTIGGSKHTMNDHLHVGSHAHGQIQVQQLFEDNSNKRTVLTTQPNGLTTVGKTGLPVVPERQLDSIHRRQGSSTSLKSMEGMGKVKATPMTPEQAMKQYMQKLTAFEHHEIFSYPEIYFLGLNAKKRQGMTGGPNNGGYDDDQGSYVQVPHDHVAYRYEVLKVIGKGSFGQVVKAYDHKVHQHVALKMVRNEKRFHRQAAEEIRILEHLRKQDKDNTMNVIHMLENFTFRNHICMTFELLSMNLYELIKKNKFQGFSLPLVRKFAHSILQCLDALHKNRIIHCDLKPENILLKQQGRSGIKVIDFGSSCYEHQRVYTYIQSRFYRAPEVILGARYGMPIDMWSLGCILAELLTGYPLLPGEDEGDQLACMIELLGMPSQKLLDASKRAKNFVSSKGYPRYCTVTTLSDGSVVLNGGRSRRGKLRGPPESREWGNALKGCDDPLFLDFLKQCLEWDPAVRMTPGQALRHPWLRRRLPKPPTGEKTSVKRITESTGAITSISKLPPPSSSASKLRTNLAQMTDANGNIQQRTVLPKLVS
The settings on record: at 0.1 µM.

Experiment [17] addresses T1, Dual specificity tyrosine-phosphorylation-regulated kinase 2 (Homo sapiens). The settings on record: at 1 µM.
For experiment [18], the target named is Glycogen synthase kinase-3 alpha (Homo sapiens) (UniProt P49840). The settings on record: at 0.1 µM.
Sequence of Glycogen synthase kinase-3 alpha (Homo sapiens) (P49840 2-483 limits assumed): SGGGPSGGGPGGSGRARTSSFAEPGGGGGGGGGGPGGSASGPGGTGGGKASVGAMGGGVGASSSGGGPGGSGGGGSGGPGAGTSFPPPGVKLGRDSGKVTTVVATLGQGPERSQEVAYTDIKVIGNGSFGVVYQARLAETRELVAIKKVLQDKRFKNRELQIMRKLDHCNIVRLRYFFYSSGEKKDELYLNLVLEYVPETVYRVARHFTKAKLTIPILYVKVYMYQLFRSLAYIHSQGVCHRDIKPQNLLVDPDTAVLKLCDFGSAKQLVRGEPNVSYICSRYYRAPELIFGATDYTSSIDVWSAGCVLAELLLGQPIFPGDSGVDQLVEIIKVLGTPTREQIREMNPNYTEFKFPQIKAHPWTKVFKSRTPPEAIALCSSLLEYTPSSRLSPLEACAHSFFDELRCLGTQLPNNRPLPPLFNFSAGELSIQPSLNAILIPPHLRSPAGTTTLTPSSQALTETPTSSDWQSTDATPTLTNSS
The target is the same in experiment [19]. The settings on record: at 1 µM.
For experiment [20], the target named is Glycogen synthase kinase-3 beta (Homo sapiens) (UniProt P49841). The settings on record: at 0.1 µM.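 Further: values are mean percent inhibition of GSK3B activity, from the GSK Published Kinase Inhibitor Set (PKIS) screening dataset.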
Sequence of Glycogen synthase kinase-3 beta (Homo sapiens) (P49841 whole entry, looked up): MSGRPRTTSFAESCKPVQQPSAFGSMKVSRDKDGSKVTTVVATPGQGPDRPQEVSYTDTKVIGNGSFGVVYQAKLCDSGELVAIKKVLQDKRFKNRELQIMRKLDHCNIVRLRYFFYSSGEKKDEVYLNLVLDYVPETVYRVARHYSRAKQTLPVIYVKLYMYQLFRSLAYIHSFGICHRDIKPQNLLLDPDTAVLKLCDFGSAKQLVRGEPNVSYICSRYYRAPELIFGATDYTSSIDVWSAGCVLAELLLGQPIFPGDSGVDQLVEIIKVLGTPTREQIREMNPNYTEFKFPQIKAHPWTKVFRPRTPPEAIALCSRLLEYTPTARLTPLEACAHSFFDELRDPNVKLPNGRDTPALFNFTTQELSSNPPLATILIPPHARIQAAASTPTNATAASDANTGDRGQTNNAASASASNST

Sequence of CDK3/Cyclin E (Homo sapiens) (P24864 whole entry, looked up): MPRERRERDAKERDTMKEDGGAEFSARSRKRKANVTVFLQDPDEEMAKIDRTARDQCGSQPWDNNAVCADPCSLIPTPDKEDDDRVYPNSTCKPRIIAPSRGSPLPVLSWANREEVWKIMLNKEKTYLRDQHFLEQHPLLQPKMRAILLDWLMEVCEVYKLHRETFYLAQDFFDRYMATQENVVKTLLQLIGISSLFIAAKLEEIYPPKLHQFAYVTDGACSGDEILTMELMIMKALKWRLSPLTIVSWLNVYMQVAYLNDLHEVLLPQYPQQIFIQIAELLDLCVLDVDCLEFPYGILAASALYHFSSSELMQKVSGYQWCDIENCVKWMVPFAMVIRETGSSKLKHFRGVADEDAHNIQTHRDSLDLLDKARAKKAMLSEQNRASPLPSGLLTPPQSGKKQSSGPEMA
Sequence of CDK3/Cyclin E (Homo sapiens) (Q00526 whole entry, looked up): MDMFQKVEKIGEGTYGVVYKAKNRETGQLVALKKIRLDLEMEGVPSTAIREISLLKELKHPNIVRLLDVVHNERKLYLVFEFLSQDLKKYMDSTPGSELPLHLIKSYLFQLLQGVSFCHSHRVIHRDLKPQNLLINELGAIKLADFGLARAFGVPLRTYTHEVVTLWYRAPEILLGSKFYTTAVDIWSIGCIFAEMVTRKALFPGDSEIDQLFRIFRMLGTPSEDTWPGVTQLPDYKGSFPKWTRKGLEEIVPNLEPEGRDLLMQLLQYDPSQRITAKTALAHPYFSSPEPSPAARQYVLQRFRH
Sequence of Cyclin-dependent kinase 4 (Homo sapiens) (P11802 whole entry): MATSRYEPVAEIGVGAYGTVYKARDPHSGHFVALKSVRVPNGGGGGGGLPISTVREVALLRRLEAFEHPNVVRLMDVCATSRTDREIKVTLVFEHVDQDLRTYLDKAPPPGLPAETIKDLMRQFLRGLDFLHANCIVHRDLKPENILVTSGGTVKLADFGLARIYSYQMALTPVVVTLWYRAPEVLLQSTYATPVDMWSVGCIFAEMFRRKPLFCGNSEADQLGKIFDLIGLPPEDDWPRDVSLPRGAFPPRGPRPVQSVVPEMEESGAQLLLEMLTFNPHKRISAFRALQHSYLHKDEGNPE
Sequence of Dual specificity tyrosine-phosphorylation-regulated kinase 1B (Homo sapiens) (Q9Y463 whole entry, looked up): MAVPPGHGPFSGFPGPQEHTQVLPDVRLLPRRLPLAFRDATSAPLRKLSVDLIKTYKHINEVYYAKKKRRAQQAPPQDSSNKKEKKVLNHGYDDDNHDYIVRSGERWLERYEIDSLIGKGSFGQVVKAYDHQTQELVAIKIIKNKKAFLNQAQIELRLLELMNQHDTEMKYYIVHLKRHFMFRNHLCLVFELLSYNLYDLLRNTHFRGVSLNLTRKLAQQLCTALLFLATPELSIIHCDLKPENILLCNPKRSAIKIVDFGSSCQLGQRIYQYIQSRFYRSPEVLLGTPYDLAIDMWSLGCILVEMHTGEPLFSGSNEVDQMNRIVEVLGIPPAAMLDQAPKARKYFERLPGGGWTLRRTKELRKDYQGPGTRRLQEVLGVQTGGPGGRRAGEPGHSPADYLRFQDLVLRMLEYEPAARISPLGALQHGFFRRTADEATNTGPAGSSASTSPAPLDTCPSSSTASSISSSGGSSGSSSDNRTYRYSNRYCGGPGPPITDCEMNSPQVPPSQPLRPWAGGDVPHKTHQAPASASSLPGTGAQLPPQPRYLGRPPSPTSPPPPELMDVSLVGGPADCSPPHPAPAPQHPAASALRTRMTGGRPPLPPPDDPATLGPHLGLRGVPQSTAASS
Sequence of Cyclin-dependent kinase 5 (Homo sapiens) (Q00535 whole entry, looked up): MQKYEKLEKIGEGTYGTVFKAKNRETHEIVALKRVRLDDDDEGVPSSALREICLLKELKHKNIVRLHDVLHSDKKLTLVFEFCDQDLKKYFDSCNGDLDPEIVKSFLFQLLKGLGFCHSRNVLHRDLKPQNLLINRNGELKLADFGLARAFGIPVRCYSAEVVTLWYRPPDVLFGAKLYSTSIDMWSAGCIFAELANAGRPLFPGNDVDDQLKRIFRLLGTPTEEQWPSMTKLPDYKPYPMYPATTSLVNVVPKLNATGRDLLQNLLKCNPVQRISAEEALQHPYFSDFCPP
Sequence of Dual specificity protein kinase CLK2 (Homo sapiens) (P49760 whole entry, looked up): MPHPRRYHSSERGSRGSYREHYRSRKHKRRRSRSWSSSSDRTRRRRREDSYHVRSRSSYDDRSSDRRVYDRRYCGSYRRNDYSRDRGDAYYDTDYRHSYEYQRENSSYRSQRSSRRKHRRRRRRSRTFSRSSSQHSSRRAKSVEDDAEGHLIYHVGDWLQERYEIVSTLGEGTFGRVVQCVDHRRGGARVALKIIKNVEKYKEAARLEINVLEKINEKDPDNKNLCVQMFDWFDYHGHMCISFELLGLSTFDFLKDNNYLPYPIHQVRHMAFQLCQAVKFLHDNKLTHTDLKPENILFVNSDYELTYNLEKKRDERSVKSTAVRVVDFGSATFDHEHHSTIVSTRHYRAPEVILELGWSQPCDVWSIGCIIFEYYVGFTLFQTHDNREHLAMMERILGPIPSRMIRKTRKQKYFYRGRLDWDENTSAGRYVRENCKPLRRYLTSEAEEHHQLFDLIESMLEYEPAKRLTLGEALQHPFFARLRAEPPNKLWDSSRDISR

As to `CN(C)CCOc1ccc(-c2cc(-c3ccc4c(c3)CCC4=NO)c(-c3ccncc3)o2)cc1`, the inhibition (usually the relative decrease from the control value, in per cent) is -0.71% in experiment [1]; -0.67% in experiment [2]; 1.69% in experiment [3]; 0.66% in [4]; 0.57% in [5]; -3.52% in experiment [6]. Moreover, the inhibition in experiment [7] is -0.6%; in experiment [8], 0.73%; in [9], -1.28%; in experiment [10], -0.3%; in [11], 1.91%; in experiment [12], -1.28%. The inhibition is 0.21% in [13]; -1.57% in experiment [14]; -1.47% in experiment [15]; -1.36% in experiment [16]; -2.61% in experiment [17]; -0.52% in experiment [18]. The values for the inhibition in experiment [19] and in experiment [20] were -0.36% and -0.79%, respectively.
As to `COC(=O)Nc1nc2ccc(Sc3ccc(NC(=O)Nc4cc(C(F)(F)F)ccc4F)cc3)cc2[nH]1`, the inhibition was 0.64% in experiment [1]; -4.86% in [2]; 1.81% in experiment [3]; 0.21% in experiment [4]; 1.9% in experiment [5]; 7.92% in experiment [6]. Also, the inhibition in experiment [7] was 2.22%; in [8], 1.38%; in experiment [9] it was -0.84%; in experiment [10], 0.48%; in experiment [11], 2.87%; in experiment [12] it was 0.92%. Further, the inhibition in [13] was found to be 1.72%; in [14], 1.9%; in experiment [15] it was 3.2%; in [16] it was 0.2%; in experiment [17], 0.89%; in experiment [18] it was 0.12%. The inhibition in experiment [19] came to 0.68%; in [20] it was 2.16%.
In the case of `C#Cc1cccc(Nc2ncnc3ccc(OCCCCNCCS(C)(=O)=O)cc23)c1`, the inhibition in experiment [1] was -3.02%; in [2] it was -1.23%; in experiment [3], 0.97%; in experiment [4], -2.73%; in experiment [5] it was -2.83%; in experiment [6] it was -4.26%. Moreover, the inhibition was 0.21% in experiment [7]; 1.01% in experiment [8]; 1.36% in experiment [9]; -1.3% in experiment [10]; -1.87% in experiment [11]; 0.92% in experiment [12]. Besides, the inhibition in [13] is 4.86%; in experiment [14] it was -2.75%; in experiment [15] it was -1.25%; in experiment [16], 2.91%; in experiment [17] it was 7.08%; in [18], -0.41%. For the same compound, the inhibition in experiment [19] is 1.81%; in experiment [20] it was -0.71%.
For `Fc1ccc(-c2ncn(C3CCNCC3)c2-c2ccnc(Oc3ccc(Oc4ccccc4)cc3)n2)cc1`, the inhibition was -1.29% in experiment [1]; 4.1% in experiment [2]; 3.52% in experiment [3]; 0.97% in [4]; 1.86% in [5]; -6.79% in experiment [6]. Besides, the inhibition in experiment [7] is -6.24%; in [8] it was 2.06%; in experiment [9], 4.62%; in experiment [10] it was 0.9%; in experiment [11] it was 1.21%; in experiment [12], 2.96%. Moreover, the inhibition in [13] is 3.95%; in experiment [14], -0.87%; in experiment [15] it was 0.42%; in experiment [16], 4.61%; in experiment [17], 7.67%; in experiment [18], 2.97%. In addition, the inhibition turned out to be 2.77% in experiment [19] and 2.21% in experiment [20].
For the compound `CN(C)CCCNc1nccc(-c2c(-c3ccc(F)cc3)nn3cc(C(F)(F)F)ccc23)n1`, the inhibition was 1.62% in experiment [1]; -2.82% in experiment [2]; 1.54% in experiment [3]; -1.32% in [4]; 1.69% in [5]; -1.2% in [6]. Further, the inhibition is -0.54% in experiment [7]; 1.26% in experiment [8]; -0.07% in [9]; -2.82% in experiment [10]; -2.17% in experiment [11]; -2.63% in experiment [12]. The inhibition was 1.55% in [13]; -2.7% in [14]; -0.43% in experiment [15]; 1.01% in experiment [16]; 2.09% in experiment [17]; 2.87% in [18]. Moreover, the inhibition in experiment [19] is 7.76%; in experiment [20], 3.14%.
In the case of `CN(C)c1ccc2c(c1)/C(=C/Nc1ccc(S(N)(=O)=O)cc1)C(=O)N2`, the inhibition worked out at 38.9% in experiment [1]; 11.3% in experiment [2]; 43.5% in experiment [3]; 16.2% in experiment [4]; 57% in experiment [5]; 4.7% in experiment [6]. In addition, the inhibition was 48.2% in experiment [7]; 1.72% in experiment [8]; 11% in [9]; 0.66% in experiment [10]; 3.39% in experiment [11]; 7.43% in [12]. Further, the inhibition came out at 33.4% in [13]; 4.54% in experiment [14]; 24.5% in [15]; 1.54% in experiment [16]; 4.74% in [17]; 8.28% in experiment [18]. For the same compound, the inhibition in [19] worked out at 21.6%; in [20], 6.03%.
